# Assay outcomes from PubChem BioAssay.
# Pf growth 48h – inhibits P. falciparum growth in the first generation, 48 h; P. falciparum luciferase growth in erythrocytes, 48 h; Potency, µM (series often up to 28.7 µM), for inactives: top-dose activity change, negative = inhibition, actives largely listed as inhibitors; 310,000 tested, 5.9% active; AID 504832; also: % is scaled to controls: 0 for no effect and ±100 for the full control effect
#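 Parasite viability was followed by luminescence of a genomically integrated firefly luciferase. Cultures held 0.1% parasitemia at 2% hematocrit (final), incubated under 5% CO2 at 37 C.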
# NS1 inh – influenza NS1 inhibition | Potency, µM (series often up to 46.1 µM), for the others: at the highest dose activity, positive = more growth | 270,000 tested, 0.4% active; calls by dose curve; also: actives are rising curves; nearly all actives have a fitted effect of over 50% in size
#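 In this qHTS, NS1 from influenza A is expressed in budding yeast, where it slows growth. Cells are switched from glucose to 2% galactose medium (pH 6.0, -URA), treated with compound, and growth recovery is read at OD600.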
# Vaccinia mCherry – vaccinia inhibition (mCherry reporter); Vaccinia virus mCherry reporter infection, fluorescence; Potency, µM (titrated, usually from 36.5 µM), for inactives: at the top dose activity change, negative = inhibition, actives largely listed as inhibitors; 310,000 tested, 0.63% active; calls by dose curve; tested in A549 cells; also: % is scaled to controls: 0 for no effect and ±100 for the full control effect; nearly all actives have a fitted effect of over 35% in size
# VACV Venus inh – vaccinia inhibition (Venus reporter) | Vaccinia virus Venus reporter expression, fluorescence | 330,000 tested, 0.46% active | Potency, µM (doses to about 36.5 µM), without a hit: at the highest dose activity change, negative = inhibition, most hits filed as inhibitors; calls by dose curve; tested in A549 cells; also: % is scaled to controls: 0 for no effect and ±100 for the full control effect; nearly all actives have a fitted effect of over 30% in size
# Pf growth 96h – P. falciparum growth inhibition at 96 hours | P. falciparum luciferase reporter growth, 96 h | 320,000 tested, 6.9% active | Potency, µM (highest dose often 28.7 µM), without a hit: top-dose activity change, negative = inhibition, actives largely listed as inhibitors; also: % is scaled to controls: 0 for no effect and ±100 for the full control effect
#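 Two parasite generations (96 h, 37 C, 5% CO2) of compound exposure in infected erythrocytes (0.05% parasitemia, 2% hematocrit). Luciferase-reporter P. falciparum; decreased luminescence indicates inhibited growth, aimed at apicoplast-acting delayed death.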
# HCV inh – HCV inhibition. Huh7.5.1 HCVcc-Cre infection, luciferase reporter, 44 h. Potency, µM (top dose mostly 41.8 µM), for the others: at the highest dose activity change, negative = inhibition, hits mostly inhibitors. 340,000 tested, 3.4% active. AID 651820; also: % is scaled to controls: 0 for no effect and ±100 for the full control effect
#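 HCVcc-Cre virus at an moi near 0.5 was added right after compound to cells cultured 4 h from seeding (1,000 cells/well). Luciferase activity was determined 44 h later, 15 min after substrate addition at RT.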
# Numbers without * were called inactive; i = inactive; u = inconclusive; x = not tested or not shown; [ ] = remark or other dose. In the library only some 11% were active in any assay of this set; here they are far more common. Unless noted, calls follow the shape of the dose curve; as a rule, active = well fitted inhibition curve with a large enough effect; inconclusive = small, poorly fitted or top-dose-only effect, or another doubt; inactive = no such curve, though single readings can be large or run the other way. Potency is read from the fitted curve at half-maximal effect.
SMILES,Pf growth 48h,NS1 inh,Vaccinia mCherry,VACV Venus inh,Pf growth 96h,HCV inh
COc1ccc(OCCSc2nnc(-c3ccoc3C)n2C)cc1,8.28µM*,-13.2%,x,-17.2%,u,7.7%
COc1ccc2c(c1)C(=O)CC(c1ccccc1F)O2 (configuration not stated),-5.3%,-3.2%,-18.0%[1.46 µM],-14.2%,6.3%,u
Cc1c(NC(=O)Nc2cccc(F)c2)c(=O)n(-c2ccccc2)n1C,5.6%,8.3%,x,x,u,4.9%
COc1cc2c(NC3CCN(C(C)C)CC3)nc(N3CCCN(C)CC3)nc2cc1OCCCN1CCCC1,x,x,0.891µM*,1µM*,x,x
COc1ccc(CN2CCSCC2)c(OC)c1C,-15.4%,-3.9%,2.0%,9.1%,u,-0.1%
Cc1cccc(C(=O)Nc2nnc(Cc3ccccc3)s2)c1,u,5.1%,i,-6.3%,10.4µM*,-4.4%
C[C@@H]1C=CC(=O)O[C@@H]1c1ccc(C(F)(F)F)cc1,u,-49.5%,x,x,2.33µM*,x
Cn1c(=O)c2c(nc(Sc3ncccn3)n2Cc2ccccc2Cl)n(C)c1=O,u,0.2%,x,x,x,10.7%
COc1ccccc1C(=O)NC(=O)COC(=O)c1ccc([N+](=O)[O-])cc1Cl,5.2%,x,-17.4%,-4.6%,96.7%,-18.6%
CC(C)Cn1c(N)c(C(=O)COC(=O)c2ccccc2F)c(=O)n(C)c1=O,-1.5%,x,-13.8%,-2.9%,22.1%,11.2µM*
Cc1c(C(=O)OCC2CCCCC2)[nH]c2c1C(=O)CC(c1ccc(Cl)cc1)C2 (configuration not stated),x,x,1.5%,-1.4%,x,x
Cc1ccc(C(=O)N(C)CC(=O)Nc2ccc(Cl)c(C(F)(F)F)c2)cc1S(=O)(=O)N1CCCCC1,9.28µM*,x,x,x,u,7.94µM*
COc1ccc(CN2C(=O)C(CC(=O)NC(c3ccccc3)c3ccccc3)CC(C(=O)N(C(C)C)C(C)C)=C2C)cc1 (configuration not stated),x,x,-11.6%,u,x,x
COc1ccc(OC)c(NC(=O)c2cccc(Cn3cc(Br)c([N+](=O)[O-])n3)c2)c1,u,u,-26.0%,u,u,u
COc1cc(O)c(C(CCN2CCCC2)c2ccc3c(c2)OCO3)c(OC)c1 (configuration not stated),2.94µM*,-1.2%,u,-12.5%,2.94µM*,-12.1%
NC(=O)c1ccc(=O)n(Cc2ccc(F)c(F)c2)c1,-1.3%,3.3%,x,x,53.2%,10.0%
COc1ccc(CNC(=O)c2[nH]c(C)c(C(C)=O)c2C)cc1,14.7µM*,16.2%,-12.1%,4.4%,u,-28.6%
CCN(CC)C(=O)C1CCCN(c2ccc([N+](=O)[O-])cc2/C=N/NC(=O)c2ccc([N+](=O)[O-])cc2)C1 (configuration not stated),u,5.3%,x,x,u,-5.1%
C=C(C)COc1ccc(-c2ncncc2-c2ccccc2)c(O)c1,9.28µM*,1.6%,-11.9%,-9.2%,13.1µM*,-18.6%
CCC(CO)NCc1ccc(OC2CCCC2)cc1 (configuration not stated),-19.8%,-6.8%,x,x,48.6%,-11.6%
CN(Cc1nc2ccccc2c(=O)[nH]1)C(=O)c1ccccc1OCc1ccc(Cl)cc1,u,x,x,x,-13.7%,u
CC[C@]1(C(=O)OC)[C@H]2C(=O)N(C)C(=O)[C@H]2[C@H]2CN=C(SCc3ccc(Cl)cc3)N21,x,x,i,-10.6%,x,-5.3%
COc1cccc(C2=NOC(C(=O)N3CCOCC3)C2)c1 (configuration not stated),159.5%,-0.2%,x,x,1.65µM*,5.0%
CCOc1ccc(NS(=O)(=O)c2cc(NC(=O)c3cccc(C)c3)ccc2Cl)cc1,u,u,u,12.6µM*,u,11.2µM*
CN(C)C(=O)Oc1cccc2c(OC(=O)N(C)C)cccc12,5.4%,5.0%,-14.8%,-10.1%,x,14.7%
SMILES,Pf growth 48h,NS1 inh,Vaccinia mCherry,VACV Venus inh,Pf growth 96h,HCV inh
Cc1cc(C(=O)CN2C(=O)NC(c3ccccc3)(c3ccccc3)C2=O)c(C)n1Cc1ccco1,1.31µM*,u,x,x,-22.0%,-7.4%
O=C(Nc1ccccc1)Nc1ccc(Cl)c(S(=O)(=O)N2CCOCC2)c1,9.28µM*,x,i,-21.1%,u,u
CCN(Cc1nc2cc(Cl)ccc2c(=O)[nH]1)C(=O)c1cc2c(s1)CCCCC2,32.8%,x,-15.6%,-8.0%,27.0%,-12.9%
CN(CC(=O)Nc1ccc(S(=O)(=O)N2CCOCC2)cc1)Cc1ccc(F)cc1,u,x,x,x,13.1µM*,5.9%
CN(C)CCn1nnnc1SCC1=C(C(=O)O)N2C(=O)[C@@H](NC(=O)Cc3csc(N)n3)[C@@H]2SC1,u,x,x,x,6.42µM*,x
COc1ccc(N2CCN(C(=O)c3nc4nc(C)cc(C)n4n3)CC2)cc1,u,x,-11.6%,7.3%,-5.9%,19.4%
CCN(CC)CCn1c(NCc2nc3ccccc3n2Cc2ccccc2)nc2ccccc21,x,2.1%,-24.0%,-20.7%,3.7µM*,u
COc1ccc2[nH]c3c(c2c1)CCN1C(=O)N([C@@H](C)C(=O)NCc2ccc(F)cc2)C(=O)[C@]31C,u,3.3%,-8.8%,0.0%,u,u
CCN1/C(=C/c2ccc3cccc(C)c3[n+]2CC)Sc2ccccc21,u,-178.2%,x,x,u,6.31µM*
CC(Oc1ccc2c(-c3ccccc3)cc(=O)oc2c1)C(=O)NCc1ccccn1 (configuration not stated),-0.8%,-37.9%,-8.5%,-3.1%,-0.1%,25.1µM*
COc1ccccc1CNC(=O)C1CCN(Cc2cc3ccccc3n2Cc2cccc(C)c2)CC1,x,x,-14.0%,-9.6%,x,x
COc1ccc2nc(C)cc(SCC(=O)NNC(=O)COc3ccccc3)c2c1,u,-4.2%,-15.3%,-6.9%,-30.3%,18.9%
O=c1oc2ccccc2cc1-c1csc(Nc2nc3c(F)cccc3s2)n1,u,27.3%,-18.6%,-3.3%,u,12.6µM*
CCC(C)(C)n1nnnc1C(c1ccc2ncccc2c1)N1CCN2CCCC2C1 (configuration not stated),10.4µM*,-76.3%,i,-8.8%,142.1%,0.9%
COc1ccc(NC(=O)c2oc3ccccc3c2NC(=O)C2CC2)cc1OC,u,-12.7%,-13.8%,-12.5%,11.7µM*,u
O=C(O)C1C2CCC(C2)C1C(=O)N1CCCC1 (configuration not stated),14.1%,10.3%,-14.7%,-5.8%,-5.0%,0.0%
COc1ccc(C(C(=O)NC2CCCC2)N(C(=O)c2snc(-c3ccc(F)cc3)c2N)c2ccccc2)cc1 (configuration not stated),33.8%,15.5%,x,x,58.5%,5.9%
CN1CCN(c2ccc(NC(=O)c3ccc(-c4ccccc4F)o3)cc2)CC1,-55.9%,x,-24.4%,-28.5%,u,10µM*
CC1CC(C)CN(C(=O)CCNS(=O)(=O)c2ccc3c(c2)CCC(=O)N3)C1 (configuration not stated),5.9%,-11.9%,i,-16.9%,u,17.7%
COc1ccc(NC(=O)C(Sc2ccccc2)c2ccccc2)c(OC)c1 (configuration not stated),-24.2%,-3.8%,u,-21.4%,2.62µM*,u
CC(=O)[C@H]1[C@H](C#N)C[C@H]2[C@@H]3CC=C4C[C@@H](O)CC[C@]4(C)[C@H]3CC[C@@]21C,-0.7%,5.6%,-13.1%,-11.0%,-0.1%,-20.0%[8.37 µM]
COc1ccc(-c2cc(C(=O)Nc3c(C)n(C)n(-c4ccccc4)c3=O)c3ccccc3n2)cc1,u,-1.3%,u,-8.9%,-10.7%,-13.3%
